According to PubChem BioAssay:
Active and inactive are the calls of the source.

Assay: cell viability in Huh7 cells, primary screen, cytotoxicity control for HCV replication inhibitor project, CellTiter-Glo luminescence, basal, 48 h (AID 1143);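 note: Huh7 hepatoma cells carrying a hepatitis C replication reporter with no stimulus; test concentration not given here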
Details: Huh7 HCV replicon, higher = more signal, called active from +8 up or from −8 down

Row | Compound | z-score
1 | CCOC(=O)C[C@H]1[C@H](OC(=O)Cc2ccc3c(c2)OCO3)[C@@H](NC(=O)Cc2ccc(OC)cc2)c2cc(OCCCO)ccc2N1C(=O)Cc1ccc(OC)cc1 | -0.972 (inactive)
2 | COC(=O)[C@@]1(Cc2ccccc2)[C@H]2c3cc(C(=O)N4CCCC4)n(Cc4ccc(OC)c(OC)c4)c3C[C@H]2CN1C(=O)c1ccccc1 | -1.99 (inactive)
3 | [N-]=[N+]=Nc1ccccc1C[C@]1(C(=O)N2CCOCC2)N=C(c2ccc(OCCCO)cc2)O[C@H]1c1ccccc1N=[N+]=[N-] | -4.16 (inactive)
4 | CC(C)(C)N1CC=CC23O[C@@H]4/C=C\CCCOC(=O)C4[C@H]2C(=O)N(CCCO)[C@@H]3C1=O (some centres undefined) | 0.317 (inactive)
5 | COc1ccc(CCNC(=O)[C@@H]2c3ccccc3C(=O)N(Cc3ccccc3OC)[C@H]2c2ccc(CO)cc2)cc1 | -0.449 (inactive)
6 | NC(=O)NCC#Cc1ccc2c(c1)[C@]1(C(=O)N2)[C@H](c2ccc(OCCO)cc2)N2[C@H](c3ccccc3)[C@H](c3ccccc3)OC(=O)[C@H]2[C@@H]1C(=O)O | -4.1 (inactive)
7 | COc1ccc(C(=O)Nc2ccc3c(c2)[C@@]2(O[C@H](CCO)[C@@H]([Si](C)(C)c4ccc(OC)cc4)[C@@H]2C)C(=O)N3Cc2ccccc2)cc1 | -8.09 (active)
8 | COC(=O)C1=CC(CCCO)=CC(c2cccs2)N(Cc2cc3c(cc2Br)OCO3)C=C1C(=O)OC (centres undefined) | -1.96 (inactive)
9 | O=C1O[C@H](c2ccccc2)[C@H](c2ccccc2)N2[C@H]1[C@@H](C(=O)O)[C@]1(C(=O)Nc3ccc(C#CCCO)cc31)[C@H]2c1ccc(OCCO)cc1 | -0.33 (inactive)
